Test results: the OligoGym collection

These sequences were tested against RDH8 (assay: pooled miR-30 sensor sort-seq; sequence = guide strand). Conditions: shRNA.
Also: reference of the scale not given here.

Sequence	sensor-assay potency score (higher = more potent)
TTCTGCATGGCAGCAAGGCTGA	-1.12
TCAAACTCGGTGACCACGGGGC	-0.118
ATGAAGAGTCTGTTCATCCTTT	0.345
TTGAAGGCCAAGGTTGAGGAGG	-0.704
TCGAGTCGAGCTGATGACGTTG	-0.883
ATCGTTGAAGATGACACCCTGC	0.0457
TAGCGGATGTTGGTCTGTCGGC	-1.33
ATCACTGCACACGTCCAGCTGG	-0.715
TTGACGAGACGGACAGCTCCGA	-0.0536
TACAGCTGAGACACTGGGCCAC	0.00741
TTGGTGTCAAAGACATTCTGCA	0.0313

The sequences below were run against RECQL4 in the same assay as above. Conditions: shRNA.

Sequence	sensor-assay potency score (higher = more potent)
TTTCTTCCGCCACTTCTGCTTC	-1.04
TATTTTCTCCAGAAGCGTCGGT	0.184
TTCTGCTTCATGTTGAGCCGTA	0.124
TTATTCTGCATTTTGGAGCCTC	0.116
TTGGTTGTGACTGTGGCACCAC	0.278
TAGAGTGGCAGCACGGTGGGGT	0.669
TTCAGGAAACAAGACTCCTTGG	-0.807
TTGTGGTGAAGGAACCAGTGGC	0.104
TTGAAAACGTTTGCCTTGCAGC	-0.47
AACAGCATCTGTGTCTTCCTCA	0.181
TAGCACAGCAAAGTCTCGATGG	-0.495
TTCTGCAGGACAGATTCCCGTT	-0.459

These sequences were tested against RELA in the same assay as above. Conditions: shRNA.

Sequence	sensor-assay potency score (higher = more potent)
TAGCCATTGATCTTGATGGTGG	-0.637
TTTCTGCACCTTGTCACACAGT	-0.991
TTCATCATCAAACTGCAGCTGC	0.151
TTTCCTACAAGCTCGTGGGGGT	-0.0432
TATCTGTGCTCCTCTCGCCTGG	-1
TTGAGCTCGGCAGTGTTGGGGG	0.294
TTACGTTTCTCCTCAATCCGGT	0.444
TTGGGGACAGAAGCTGAGCTGC	-1.1
TTCTATAGGAACTTGGAAGGGG	0.628
TTGTCGGTGCACATCAGCTTGC	-0.891
TTTACGTTTCTCCTCAATCCGG	-0.69
TCAATGATCTCCACATAGGGGC	-0.148

Each sequence was assayed against REPS2 in the same assay as above. Conditions: shRNA.

Sequence	sensor-assay potency score (higher = more potent)
TTTTCTGGTCTGAATTTCCTAC	-0.484
TAGTACTTTTCAAAGCTTGTTT	-0.389
TTCTGTGATCTGGTGCAGCGTC	-0.566
TTGACATAGTACTCGCGCTGTT	-0.809
ATTGACATAGTACTCGCGCTGT	0.431
